PubChem BioAssay AID453 (PCMD, 2006)
Among all 63,000 compounds or so, about 75 (0.1%) were called active. This excerpt belongs to a sample that is enriched for actives. Values without a mark were called inactive. Cut-off read from the data, not from the text of the source: active = inhibition above about 21%; inactive = the rest.

Biological target: Cathepsin B (Homo sapiens) (UniProt P07858)
Assay: blockers of cathepsin B proteolysis – biochemical, fluorogenic substrate, primary screen (AID 453);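 note: 0% = enzyme with no compound and 100% = no enzyme blank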
Details: purified cathepsin B, fluorescence, stronger effect = higher value,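 tested at 10 µM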

| SMILES | inhibition |
| --- | --- |
| CCOC(=O)CCc1c(C)c(C#N)c2[nH]c3ccccc3n2c1=O | 2.21% |
| Cc1cc(NC(=O)Nc2ccccc2)n(-c2ccccc2)n1 | 0.02% |
| CCOc1cc(C(=O)Nc2ncccn2)cc(OCC)c1OCC | -3.7% |
| Nc1nonc1-c1noc(-c2ccc(Br)o2)n1 | 25% (active) |
| CC(C)c1nc(-c2ccccn2)no1 | -4.78% |
| Cn1c2c(c(=O)n(C)c1=O)CN(Cc1ccco1)CN2 | 2.04% |
| COCCN(C(=O)CCC(=O)Nc1ccccn1)C(C(=O)NCCC(C)C)c1ccc(OC)cc1 (stereo not given) | -1.72% |
| Cc1cc(NC(=O)CCC(=O)N(c2ccccc2)C(C(=O)NC2CCCC2)c2ccncc2)no1 (stereo not given) | 0.19% |
| CCCN1CCN(C(=O)Cn2ncc3ccccc32)CC1 | 0.47% |
| CC(=O)N(CN1C(=O)C2CC=CCC2C1=O)c1cccc(Cl)c1 (stereo not given) | -3.62% |
| COC(=O)Nc1nc2ccc(Sc3ccccc3)cc2[nH]1 | 4.96% |
| C=CCn1c(COc2cccc3cccnc23)nnc1SCC(=O)OC | 6.46% |
| Cn1c(=O)c2c(nc(Br)n2CCSc2nc3ccccc3o2)n(C)c1=O | -0.32% |
| Cc1ccccc1-c1ccc(Nc2ccc(C(=O)N3CCOCC3)cc2)nn1 | 6.18% |
| O=C(Nc1nc2ccc(S(=O)(=O)N3CCCC3)cc2s1)C1CCCO1 (stereo not given) | -0.69% |
| COC(=O)C1=C(C)OC(N)=C(C#N)C1c1cc(OC)ccc1OC (stereo not given) | 4.88% |
| O=C(Nc1ccccc1)c1cccnc1Nc1ccccc1 | -3.06% |
| CCCn1c(C(O)c2cc(OC)ccc2OC)nc2ccccc21 (stereo not given) | 5.72% |
| CCCCC(CCC(=O)Nc1ccc(C(=O)OCC)cc1)C(=O)O (stereo not given) | -0.09% |
| CCn1c(COc2ccccc2)nnc1SCC(=O)Nc1ccc2c(c1)OCCO2 | 1.14% |
| C=CCNc1nc(C)nc(OC)n1 | 3.19% |
| O=C1Nc2ccccc2C12Nc1ccccc1S2 (stereo not given) | -3.59% |
| CC(Sc1nncs1)C(=O)NCc1ccc2c(c1)OCO2 (stereo not given) | -5.21% |
| CCOC(=O)c1c(C)nc(-c2ccccc2)nc1NC(=O)C(C)C | -1.86% |
| Nc1nonc1-c1nc2ccccc2n1Cc1ccc(F)cc1 | 73.1% (active) |
| Cc1cc2cc(CN(Cc3cccs3)Cc3nnnn3CC3CCCO3)c(=O)[nH]c2cc1C (stereo not given) | 4.13% |
| COc1ccc(-c2nnc(SCC(=O)c3ccco3)n2-c2ccccc2)cc1 | 0.87% |
| COc1ccc(/C(O)=C2/C(=O)C(=O)N(CCCN(C)C)C2c2ccccc2)cc1OC (stereo not given) | 0.7% |

| SMILES | inhibition |
| --- | --- |
| C=C(Br)CN1CCN(CC(=C)Br)CC1 | 8.43% |
| Cc1ccc(NC(=O)CSc2nnc(-c3cnccn3)n2Cc2ccco2)cc1C | 3.51% |
| O=C(CCCn1c(=O)oc2ccccc21)Nc1cccnc1 | -0.71% |
| Cc1cc(=O)oc(C)c1C(=O)NC1CC(C)(C)NC(C)(C)C1 | 5.11% |
| CCOC(=O)c1[nH]c2ccccc2c1N=C(C)N(CC)CC | -1.09% |
| Cc1ccc(NC(=O)CN(C)S(=O)(=O)c2cnc[nH]2)cc1C | 3.83% |
| Cc1ccccc1C(=O)Nc1cccc(-c2nnc(SCC(=O)O)n2C)c1 | 0.46% |
| Cc1cccc(N2C(=O)SC(N(CC(=O)O)c3cccc(C)c3)C2=O)c1 (stereo not given) | 8.43% |
| CCn1c(CSc2nncn2-c2ccc(OC)cc2)nc2cc(S(=O)(=O)N(C)C)ccc21 | 5.16% |
| Cc1ccc(-c2nn(-c3ccccc3)cc2CN(Cc2ccccc2)C(=O)CCC(=O)O)o1 | -3.71% |
| O=C(CSc1nnc2ccccn12)c1ccccc1 | 8.89% |
| O=c1oc2c(CN3CCCCC3)c(O)ccc2c2c1CCCCC2 | -33.1% |
| CN(CCC#N)c1ncnc2scc(-c3ccccc3)c12 | -3.88% |
| Cc1ccc(NC(=O)C2CCCN(S(=O)(=O)c3c(C)noc3C)C2)c(C)c1 (stereo not given) | -0.58% |
| C=CCOc1ccc(/C=N/n2cncn2)cc1OC | 1.3% |
| CCCSC1=C(C#N)C(c2ccccc2C)C(C(=O)OC)C(=O)N1 (stereo not given) | -3.07% |
| c1ccc(CCC2=NCCn3cccc32)cc1 | 4.22% |
| CCCCOC(=O)c1[nH]c(C)c(C(=O)OC)c1C | 4.33% |
| CCCCc1nc2ccccc2c(=O)n1NC(=O)c1c(O)c2cccc3c2n(c1=O)CC3 | -2.29% |
| CCCOc1ccc(C2C(C(=O)c3ccc(C)o3)=C(O)C(=O)N2CCCn2ccnc2)cc1 (stereo not given) | 2.38% |
| CCCCOC(=O)Nc1nccs1 | 2.38% |
| O=C(c1cccc(C(=O)N2CCc3ccccc32)n1)N1CCc2ccccc21 | 3.59% |
| CCc1nc(Nc2ccc3nccnc3c2)c2oc3ccccc3c2n1 | -2.31% |
| NC(=O)CSc1c[nH]c2ccccc12 | 0.81% |
| Nc1nonc1-c1nc2ccccc2n1CCC(=O)O | 7.32% |
| CC(C)OC(=O)c1sc2nc3c(cc2c1N)C(=O)CCC3 | 1.67% |
| CC1(C)C/C(=C(/C#N)C(N)=O)CCO1 | 9.43% |
